# The list is not random: actives were taken first. Their share in the collection is about 2.4%.
# TDP1 block: TDP1 (human) enzyme inhibition; AID 485290; Potency, µM (highest dose often 130 µM), most hits filed as inhibitors; hit rate 0.28% among 350,000; recombinant TDP1, AlphaScreen DNA substrate cleavage; also: nearly all actives have a fitted effect of over 40% in size
#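 AlphaScreen read-out: signal falls as enzyme removes the 3' tyrosine-FITC from a 5'-biotinylated DNA oligo (15 nM, 5 min, RT). Enzyme was E. coli-made recombinant Tdp1 at 1 nM, exposed to compound for 15 min beforehand; beads 10 ug/ml, 10 min.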
# Pol iota inh: blocks human DNA polymerase iota activity. Pol iota fluorescent replication assay, 10 min. Potency, µM (highest dose often 115 µM), most hits filed as inhibitors. hit rate 1% among 390,000
#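 Fluorescent replication assay read twice, at 0 min and 10 min after adding 50 nM (final) substrate. Enzyme (10 nM) and compounds were first incubated 15 min at room temperature; enzyme-free buffer wells were negative controls.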
# POLH inh: blocks human DNA polymerase eta activity; hit rate 1.2% among 390,000; recombinant Pol eta, fluorescent DNA replication assay; AID 588591; Potency, µM (titrated, usually from 114 µM), most hits filed as inhibitors; Q9Y253
# Target sequence (Q9Y253 whole entry, looked up): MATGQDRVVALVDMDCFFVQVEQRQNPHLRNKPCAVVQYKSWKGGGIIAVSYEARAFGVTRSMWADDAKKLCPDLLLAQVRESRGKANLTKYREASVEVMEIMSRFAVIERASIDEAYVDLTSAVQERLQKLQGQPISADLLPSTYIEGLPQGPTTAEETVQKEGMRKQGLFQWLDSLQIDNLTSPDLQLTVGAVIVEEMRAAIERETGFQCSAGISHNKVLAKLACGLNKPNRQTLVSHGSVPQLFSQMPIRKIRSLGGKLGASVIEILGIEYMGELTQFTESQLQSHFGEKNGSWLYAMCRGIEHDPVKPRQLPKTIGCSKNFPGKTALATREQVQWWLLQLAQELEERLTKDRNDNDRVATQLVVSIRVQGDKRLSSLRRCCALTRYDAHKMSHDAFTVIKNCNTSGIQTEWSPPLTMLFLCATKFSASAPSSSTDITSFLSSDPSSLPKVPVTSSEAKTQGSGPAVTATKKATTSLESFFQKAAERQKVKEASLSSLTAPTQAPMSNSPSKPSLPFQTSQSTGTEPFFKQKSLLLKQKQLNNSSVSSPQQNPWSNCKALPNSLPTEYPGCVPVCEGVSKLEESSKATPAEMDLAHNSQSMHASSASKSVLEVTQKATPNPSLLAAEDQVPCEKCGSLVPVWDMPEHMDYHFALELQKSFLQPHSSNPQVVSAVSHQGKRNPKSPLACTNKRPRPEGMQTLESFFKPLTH
#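 Pol eta at 10 nM preincubated with compounds 15 min at room temperature; reaction started with fluorescent substrate (50 nM final) and read kinetically at 0 and 10 min.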
# Pol beta inh: inhibitors of human DNA polymerase beta; P06746; Potency, µM (highest dose often 114 µM), most hits filed as inhibitors; hit rate 1.3% among 340,000; Pol beta primer extension/strand displacement, fluorescence kinetic
#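 Values derive from four-parameter Hill fits of normalized kinetic data: reads at 0 and 10 min following addition of 50 nM substrate to 10 nM Pol beta preincubated 15 min with compound.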
# POLK inh: inhibitors of human DNA polymerase kappa | Q9UBT6 | purified Pol kappa, fluorescent DNA synthesis assay, 10 min | Potency, µM (top dose mostly 107 µM), hits mostly inhibitors | hit rate 0.53% among 400,000
#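 Readout: fluorescence, taken kinetically at 0 and 10 min. Conditions: 10 nM Pol kappa, 15 min RT compound preincubation, 50 nM substrate final. Controls: enzyme-free buffer wells.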
# Numbers stand for hits; i = inactive; ? = inconclusive; nt = not tested or not shown; [ ] = remark or other dose. Calls follow the shape of the dose curve; as a rule, active = well fitted curve in the direction sought with a large enough effect; inconclusive = small, poorly fitted or top-dose-only effect, or another doubt; inactive = no such curve, though single readings can be large; an effect the other way counts as inactive or inconclusive.
SMILES,TDP1 block,Pol iota inh,POLH inh,Pol beta inh,POLK inh
COc1ccccc1/C=C1/C(=O)N(c2ccccc2)N=C1C,nt,?,i,i,i
O=C(OC1CCOC1=O)c1ccccc1C(=O)c1ccc(Cl)c([N+](=O)[O-])c1 (centres undefined),i,39.8µM,50.1µM,nt,i
Cc1cc(-c2nn3c(-c4ccccc4)nnc3s2)c2ccccc2n1,i,79µM,i,?,i
COc1ccc(C(CC(=O)N2CCCC(C)C2)c2c(OC)cc(OC)c3ccc(=O)oc23)cc1 (centres undefined),i,?,i,i,i
CCOc1cccc(CNc2ccc(O)cc2)c1OCc1ccc(Cl)cc1,i,11µM,50µM,i,i
Cc1cc(NC(=O)C(C)Sc2nnc(NCc3ccco3)s2)no1 (centres undefined),i,40µM,?,nt,i
CC(=O)NC1=NN(C(C)=O)C(C)(c2ccc3ccccc3c2)S1 (centres undefined),i,i,i,i,i
CCN(CC)c1nc(N)c2c(N)n(-c3ccccc3C)c(=S)c(C#N)c2c1C#N,i,?,45µM,i,?
Cc1nc2nc(SCC(=O)N(C)Cc3ccccc3)nn2c(C)c1Cc1ccccc1Cl,i,i,i,i,i
Cc1ccc(N=C2NC(=O)/C(=C\c3ccco3)S2)cc1,i,32µM,14µM,?,?
Cc1cc(C)n(-c2ccc(Oc3ccccc3)c(S(=O)(=O)O)c2)n1,i,i,50µM,?,i
Cc1ccc(S(=O)(=O)Nc2nc3ccccc3nc2Nc2cccc(S(=O)(=O)N3CCCC3)c2)cc1,i,7.08µM,i,i,?
Cc1cc(C)c2oc(-c3cccc(NC(=O)c4ccco4)c3)nc2c1,i[12.3 µM],?,i,i,i
CC1(C)CC2CC(C)(CN2C(=O)COC(=O)c2ccc(O)cc2O)C1 (centres undefined),7.94µM,?,?,nt,i
O=C1SC(SCc2ccccc2)=N/C1=C\c1ccco1,i,11.2µM,79.4µM,35.5µM,31.6µM
CC(/C=N/NC(=O)Cc1cccn1C)=C\c1ccco1,nt,45µM,?,?,?
COc1ccc(C2c3c(N)nc(CCc4ccccc4)nc3Oc3ccc4ccccc4c32)cc1OC (centres undefined),i,nt,nt,nt,nt
O=C1CSc2nc3ccccc3n21,i,i,i,i,i
CC1CC(C)CN(C(=O)COC(=O)/C=C/c2ccco2)C1 (centres undefined),22.4µM,?,?,nt,i
Cc1ccc(-c2nn(-c3ccccc3)cc2C(=O)O)o1,?,nt,nt,16µM,nt
c1ccc(CNCc2nnc(-c3cc4ccccc4[nH]3)o2)cc1,i,nt,nt,nt,nt
CCOC(=O)COc1ccc(/C=C(\C#N)c2nc3ccc(C)cc3[nH]2)cc1OC,i,?,79.4µM,11.2µM,?
COC(=O)CCC(=O)OC1(C)C(=O)C2=COC(c3ccc(OC)cc3)=CC2=C(Br)C1=O (centres undefined),i,13µM,10µM,22µM,25µM
N#CN=c1snc(-c2ccccc2Cl)n1-c1ccc(F)cc1,nt,i,nt,nt,i
Cc1ccc(/C(N)=N/OC(=O)Cc2cccs2)cc1,i,i,i,i,i
SMILES,TDP1 block,Pol iota inh,POLH inh,Pol beta inh,POLK inh
COc1cccc(-c2cc(C(=O)Nc3cnn(Cc4ccc(F)cc4)c3)no2)c1,i,100µM,i,i,i
Cc1ccc(Cn2cccc2/C=C2/C(=N)N3C=CSC3=NC2=O)cc1,i,?,70.8µM,i,i
CN(C)c1ccc(/C=C/c2c(Cl)cnc3ccccc23)cc1,nt,i,nt,nt,i
COc1cc(/C=C2/C(=O)N(c3ccc(Br)cc3)N=C2C)cc(OC)c1OC,nt,?,i,i,i
O=C(O)/C(=C/c1ccc(Cl)c([N+](=O)[O-])c1)c1ccc(S(=O)(=O)N2CCCCC2)s1,nt,?,28µM,nt,89µM
CC(C)C(=O)Nc1cccc(N2CCN(CCCN3C(=O)C4CCCCN4C3=O)CC2)c1 (centres undefined),nt,12.6µM,i,nt,i
O=C1C(=NO)CCc2ccccc21,nt,?,18µM,nt,i
O=C(O)c1ccccc1-c1c2cc(Br)c(=O)c(Br)c-2oc2c(Br)c(O)c(Br)cc12,i,nt,nt,nt,10µM
COc1ccc(S(=O)(=O)Nc2ccc(F)cc2)cc1N(C)S(=O)(=O)c1ccc(Cl)cc1,i,89µM,i,i,i
CC(C)c1nn2c(=O)cc(COC(=O)c3ccccc3Cl)nc2s1,i,i,i,i,i
COc1ccccc1N1CCN(C(=O)N2CCOCC2)CC1,i,89.1µM,i,i,i
Cc1nc2c(C(=O)NCCC(C)C)cnn2c(C)c1Cc1c(F)cccc1Cl,i,i,i,i,i
CC(=O)Nc1ccc(SCC(Cc2ccccc2)N2CCN(CCc3ccccc3)CCC2=O)cc1 (centres undefined),i,i,nt,nt,i
CSc1ccc(NC(=O)CSc2nc3[nH]c(=O)cc(O)c3s2)cc1,i,?,39.8µM,nt,56.2µM
CC1CCN(Cc2c(O)ccc3c2O/C(=C\c2ccco2)C3=O)CC1,i,?,56µM,11µM,?
CC(C)(C)c1ccc(C(=O)N/C(=C\c2ccco2)C(=O)Nc2ccccc2C(=O)O)cc1,i,?,35.5µM,?,?
CCN(CC)C(=O)Oc1ccc2c(c1)O/C(=C\c1ccco1)C2=O,nt,?,i,44.7µM,i
O=C(O)CC(NC(=O)C(c1ccccc1)c1ccccc1)c1ccco1 (centres undefined),i,i,i,i,i
COc1ccc(CN(C#N)c2nc(SC)nc(N(C)C)n2)cc1,i,89.1µM,?,i,?
CCS(=O)(=O)N1N=C(c2ccc(C)cc2)CC1c1cc2ccc(OC)cc2nc1Cl (centres undefined),i,i,?,i,i
CCc1ccc(NC(=O)c2cnn(-c3c(C)cccc3C)c2C2CCNCC2)cc1,i,i,i,i,i
Cc1cc(C)c2c(CC(=O)N(Cc3ccccc3)C3CCS(=O)(=O)C3)coc2c1 (centres undefined),i,i,?,i,i
CN(C)c1ccc(NC(=O)CSc2nnc(-c3ccco3)c(-c3ccco3)n2)cc1,nt,i,i,i,i
COc1ccc(CNC(=O)c2cc3c(s2)-c2c(C)cccc2OC3)cc1,i,?,i,14.1µM,i
Cc1cc(O)c(C(=O)/C=C/c2cccc([N+](=O)[O-])c2)c(=O)o1,nt,39.8µM,79.4µM,?,?
SMILES,TDP1 block,Pol iota inh,POLH inh,Pol beta inh,POLK inh
COCCNC(=O)CCC(=O)N1Cc2cccc(OC)c2Oc2ncccc21,i,i,i,i,i
Nc1c(N)c2ccccc2oc1=O,i,i,i,i,i
CC1CCCCN1C(=O)c1ccc2c(c1)N(Cc1ccc(Cl)cc1)C(=O)c1ccccc1S2=O (centres undefined),i,i,i,i,i
CC(C)CCNC(=O)c1c[nH]c2ccc(S(=O)(=O)N3CCC4(CC3)OCCO4)cc2c1=O,i,i,i,35.5µM,i
Cc1cccc(CNC(=O)C2CCN(c3nn4cc(-c5ccc(F)cc5)nc4s3)CC2)c1,i,i,i,i,i
O=C(c1ccco1)N(CCC(c1ccccc1)c1ccco1)Cc1ccco1 (centres undefined),nt,22µM,2.8µM,6.3µM,25µM
Cc1ccc(Oc2nc3ccccn3c(=O)c2/C=C(\C#N)c2nc3ccccc3s2)c(C)c1,i,i,i,i,i

# Assay outcomes as filed in PubChem.
